Experimental data: the supplement of paper PMC10849652
The full data set covers some 7,900 targets. This sample favours those with a hit. About 0.6% of all pairs of compound and target were hits. A number with no mark means an inactive call.

Experiments:
Test in all cases: log2 fold change, soluble protein after heating vs DMSO (PISA); higher = thermal stabilisation; K562 cells, 10 uM, 30 min; active = over 0.2 and 3.5 SD of the protein, either way, in both replicates (recomputed)
[1] = compound: COC1=CC=C(C=C1)CN2C=CC3=C2C=C(C=C3)C(=O)NO
Method in brief: (§1)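 K562 cells at 2×10^6 cells/mL were treated for 30 min with 10 μM compound, and aliquots were heated for 3 min over 48°C-58°C before pooling. Extraction used PBS with 0.5% NP-40 at 4°C, and soluble protein was the supernatant after 21,000xg for 90 min, measured by TMTpro 16plex LC-MS/MS with channel sums equalised. Thermal stability values, relative to control samples and from duplicates, are log2 fold changes.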

[2] = compound: CON(C)C(=O)N1N=C(c2cc(F)ccc2F)S[C@@]1(CCCN)c1ccccc1 [filanesib]
Method in brief: as §1

[3] = compound: CO[C@H]1C[C@@H]2CC[C@@H](C)[C@@](O)(O2)C(=O)C(=O)N2CCCC[C@H]2C(=O)O[C@H]([C@H](C)C[C@@H]2CC[C@H](n3cnnn3)[C@H](OC)C2)CC(=O)[C@H](C)/C=C(\C)[C@@H](O)[C@@H](OC)C(=O)[C@H](C)C[C@H](C)/C=C/C=C/C=C/1C [zotarolimus]
Method in brief: as §1

[4] = compound: COc1cc(C(=O)O)ccc1NC(=O)[C@@H]1N[C@@H](CC(C)(C)C)[C@](C#N)(c2ccc(Cl)cc2F)[C@H]1c1cccc(Cl)c1F [idasanutlin]
Method in brief: as §1

[5] = compound: COc1cc(Nc2ncc3c(n2)-c2ccc(Cl)cc2C(c2c(F)cccc2OC)=NC3)ccc1C(=O)O [alisertib]
Method in brief: as §1

[6] = compound: COc1cc2nc(-c3cc(F)ccc3O)nc(N[C@@H]3CNC[C@H]3C(C)(C)O)c2cc1OC
Method in brief: as §1

[7] = compound: COc1cc2ncnc(Nc3ccc(F)c(Cl)c3)c2cc1OCCCN1CCOCC1 [gefitinib]
Method in brief: as §1

[8] = compound: COc1cccc2cc(-c3nc([C@H]4CC[C@H](C(=O)O)CC4)n4ncnc(N)c34)[nH]c12
Method in brief: as §1

[9] = compound: CS(=O)(=O)CCNCc1ccc(-c2ccc3ncnc(Nc4ccc(OCc5cccc(F)c5)c(Cl)c4)c3c2)o1 [lapatinib]
Method in brief: as §1

[10] = compound: CS(=O)(=O)N1CCN(Cc2cc3nc(-c4cccc5[nH]ncc45)nc(N4CCOCC4)c3s2)CC1 [pictilisib]
Method in brief: as §1

[11] = compound: CS(=O)(=O)c1ccc(-c2cnc(N)c(C(=O)Nc3ccccc3)n2)cc1
Method in brief: as §1

[12] = compound: C[C@@H](Oc1cc(-c2cnn(C3CCNCC3)c2)cnc1N)c1c(Cl)ccc(F)c1Cl [crizotinib]
Method in brief: as §1

[13] = compound: C[C@@H]1COCCN1C2=NC(=NC(=C2)C3(CC3)S(=O)(=O)C)C4=C5C=CNC5=CC=C4
Method in brief: as §1

[14] = compound: C[C@H](C1=CC=C(C=C1)C(=O)NC2=C3C=CNC3=NC=C2)N
Method in brief: as §1

[15] = compound: C[C@H](Nc1ncnc2nc[nH]c12)c1cc2cccc(Cl)c2c(=O)n1-c1ccccc1 [duvelisib]
Method in brief: as §1

[16] = compound: Cc1cc(Nc2cc(CN3CCOCC3)c3nc(C)c(Cc4ccc(Cl)cc4F)n3n2)n[nH]1 [gandotinib]
Method in brief: as §1

[17] = compound: Cc1cc(Nc2cc(N3CCN(C)CC3)nc(Sc3ccc(NC(=O)C4CC4)cc3)n2)n[nH]1 [tozasertib]
Method in brief: as §1

[18] = compound: Cc1cc(SCc2sc(-c3ccc(C(F)(F)F)cc3)nc2C)ccc1OCC(=O)O
Method in brief: as §1

[19] = compound: Cc1ccc(-n2nc(C(C)(C)C)cc2NC(=O)Nc2ccc(OCCN3CCOCC3)c3ccccc23)cc1 [doramapimod]
Method in brief: as §1

[20] = compound: Cc1ccc(C(=O)N(CCCN)[C@@H](c2nc3cc(Cl)ccc3c(=O)n2Cc2ccccc2)C(C)C)cc1 [ispinesib]
Method in brief: as §1

UniProt O75116, sequence (O75116 whole entry, looked up): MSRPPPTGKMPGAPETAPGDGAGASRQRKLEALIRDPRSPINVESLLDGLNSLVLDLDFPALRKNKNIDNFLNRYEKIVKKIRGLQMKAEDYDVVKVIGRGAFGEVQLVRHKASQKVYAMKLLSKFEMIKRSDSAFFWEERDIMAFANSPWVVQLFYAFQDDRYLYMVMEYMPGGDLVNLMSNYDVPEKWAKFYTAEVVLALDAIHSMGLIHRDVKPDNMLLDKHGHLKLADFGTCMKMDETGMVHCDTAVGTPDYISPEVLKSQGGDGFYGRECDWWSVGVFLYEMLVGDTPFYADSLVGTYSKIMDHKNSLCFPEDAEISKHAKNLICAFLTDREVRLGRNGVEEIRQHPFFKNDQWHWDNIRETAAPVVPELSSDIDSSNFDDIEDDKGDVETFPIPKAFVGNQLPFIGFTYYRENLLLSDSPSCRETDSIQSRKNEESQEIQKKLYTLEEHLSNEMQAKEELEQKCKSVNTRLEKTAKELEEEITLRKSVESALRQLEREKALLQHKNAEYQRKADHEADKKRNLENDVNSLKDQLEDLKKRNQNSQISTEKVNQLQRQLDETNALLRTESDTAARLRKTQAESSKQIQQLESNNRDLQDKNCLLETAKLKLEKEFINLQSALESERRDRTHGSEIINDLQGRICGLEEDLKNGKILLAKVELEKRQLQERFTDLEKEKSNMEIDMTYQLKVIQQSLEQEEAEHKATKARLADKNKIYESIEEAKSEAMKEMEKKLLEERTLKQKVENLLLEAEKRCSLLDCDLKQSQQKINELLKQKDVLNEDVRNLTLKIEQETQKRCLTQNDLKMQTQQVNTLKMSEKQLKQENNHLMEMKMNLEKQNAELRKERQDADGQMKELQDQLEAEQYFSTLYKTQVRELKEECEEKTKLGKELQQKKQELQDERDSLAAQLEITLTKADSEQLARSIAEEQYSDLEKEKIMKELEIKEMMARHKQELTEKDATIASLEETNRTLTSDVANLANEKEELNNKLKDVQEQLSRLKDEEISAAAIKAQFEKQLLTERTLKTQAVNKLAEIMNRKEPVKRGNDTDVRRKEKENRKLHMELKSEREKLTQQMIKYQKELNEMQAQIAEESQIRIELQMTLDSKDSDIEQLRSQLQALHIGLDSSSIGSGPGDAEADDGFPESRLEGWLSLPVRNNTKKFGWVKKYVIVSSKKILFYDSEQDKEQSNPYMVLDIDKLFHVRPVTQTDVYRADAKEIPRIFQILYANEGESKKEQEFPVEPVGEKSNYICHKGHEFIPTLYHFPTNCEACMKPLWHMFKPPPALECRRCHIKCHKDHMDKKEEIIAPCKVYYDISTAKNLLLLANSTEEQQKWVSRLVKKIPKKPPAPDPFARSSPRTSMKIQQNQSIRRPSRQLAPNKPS
UniProt Q9NX18, sequence (Q9NX18 whole entry, looked up): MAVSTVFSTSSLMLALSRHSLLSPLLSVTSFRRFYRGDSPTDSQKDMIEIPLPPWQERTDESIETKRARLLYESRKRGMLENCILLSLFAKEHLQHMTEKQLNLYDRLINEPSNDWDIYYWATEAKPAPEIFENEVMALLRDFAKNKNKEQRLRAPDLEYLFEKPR
UniProt Q9HB40, sequence (Q9HB40 whole entry, looked up): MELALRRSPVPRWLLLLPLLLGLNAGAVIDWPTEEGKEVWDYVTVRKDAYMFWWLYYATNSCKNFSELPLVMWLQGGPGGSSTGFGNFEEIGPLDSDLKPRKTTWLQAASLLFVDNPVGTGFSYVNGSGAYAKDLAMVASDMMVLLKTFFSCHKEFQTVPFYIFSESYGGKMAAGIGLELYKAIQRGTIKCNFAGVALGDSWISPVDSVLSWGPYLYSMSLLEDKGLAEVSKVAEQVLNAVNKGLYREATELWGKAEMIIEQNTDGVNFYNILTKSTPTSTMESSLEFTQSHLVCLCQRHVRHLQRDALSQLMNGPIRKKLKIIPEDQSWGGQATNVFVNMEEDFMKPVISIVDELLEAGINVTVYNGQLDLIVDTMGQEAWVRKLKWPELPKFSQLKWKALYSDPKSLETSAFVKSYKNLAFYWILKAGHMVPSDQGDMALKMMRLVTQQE
UniProt O14796, sequence (O14796 whole entry, looked up): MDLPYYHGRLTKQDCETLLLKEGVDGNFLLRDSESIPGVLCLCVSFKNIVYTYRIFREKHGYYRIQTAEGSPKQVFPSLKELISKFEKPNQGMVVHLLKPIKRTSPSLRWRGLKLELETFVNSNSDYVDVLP
UniProt P35244, sequence (P35244 whole entry, looked up): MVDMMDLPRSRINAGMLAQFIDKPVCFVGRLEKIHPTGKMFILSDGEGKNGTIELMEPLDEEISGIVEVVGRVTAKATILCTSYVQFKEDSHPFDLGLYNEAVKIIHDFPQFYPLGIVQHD
UniProt Q5JTH9, sequence (Q5JTH9 whole entry, looked up): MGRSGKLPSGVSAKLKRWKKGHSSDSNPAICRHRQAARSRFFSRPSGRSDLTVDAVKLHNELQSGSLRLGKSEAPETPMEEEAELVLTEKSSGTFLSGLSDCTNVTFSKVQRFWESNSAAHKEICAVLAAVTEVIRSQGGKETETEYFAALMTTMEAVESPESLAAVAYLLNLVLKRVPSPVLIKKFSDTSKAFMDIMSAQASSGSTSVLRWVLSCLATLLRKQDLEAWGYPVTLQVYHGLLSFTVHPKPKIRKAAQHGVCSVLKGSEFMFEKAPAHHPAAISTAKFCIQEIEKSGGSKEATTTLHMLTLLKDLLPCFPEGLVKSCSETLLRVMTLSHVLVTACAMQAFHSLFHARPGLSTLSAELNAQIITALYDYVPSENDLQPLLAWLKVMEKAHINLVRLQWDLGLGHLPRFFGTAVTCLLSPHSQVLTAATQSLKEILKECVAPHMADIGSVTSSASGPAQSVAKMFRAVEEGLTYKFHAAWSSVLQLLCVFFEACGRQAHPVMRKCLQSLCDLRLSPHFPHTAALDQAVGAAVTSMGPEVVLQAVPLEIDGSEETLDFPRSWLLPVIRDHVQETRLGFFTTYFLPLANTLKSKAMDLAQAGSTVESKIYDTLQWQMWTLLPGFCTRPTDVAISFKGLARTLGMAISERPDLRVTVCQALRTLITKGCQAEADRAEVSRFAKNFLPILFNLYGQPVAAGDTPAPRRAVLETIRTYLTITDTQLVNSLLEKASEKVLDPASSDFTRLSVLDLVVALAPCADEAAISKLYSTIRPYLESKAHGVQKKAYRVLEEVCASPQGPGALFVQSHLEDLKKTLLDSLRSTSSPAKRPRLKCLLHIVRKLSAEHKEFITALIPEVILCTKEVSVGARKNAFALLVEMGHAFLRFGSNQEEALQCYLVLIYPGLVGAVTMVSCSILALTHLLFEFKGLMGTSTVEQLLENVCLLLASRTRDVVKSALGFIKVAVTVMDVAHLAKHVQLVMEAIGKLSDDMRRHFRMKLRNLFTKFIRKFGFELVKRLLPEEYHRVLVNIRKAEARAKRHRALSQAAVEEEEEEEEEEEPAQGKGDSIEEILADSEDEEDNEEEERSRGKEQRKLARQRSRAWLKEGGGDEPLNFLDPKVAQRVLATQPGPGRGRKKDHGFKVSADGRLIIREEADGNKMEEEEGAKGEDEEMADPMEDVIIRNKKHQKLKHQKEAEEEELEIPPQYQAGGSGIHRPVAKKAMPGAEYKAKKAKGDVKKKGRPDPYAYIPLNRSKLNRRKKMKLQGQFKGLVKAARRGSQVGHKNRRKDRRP
UniProt Q96IZ7, sequence (Q96IZ7 whole entry, looked up): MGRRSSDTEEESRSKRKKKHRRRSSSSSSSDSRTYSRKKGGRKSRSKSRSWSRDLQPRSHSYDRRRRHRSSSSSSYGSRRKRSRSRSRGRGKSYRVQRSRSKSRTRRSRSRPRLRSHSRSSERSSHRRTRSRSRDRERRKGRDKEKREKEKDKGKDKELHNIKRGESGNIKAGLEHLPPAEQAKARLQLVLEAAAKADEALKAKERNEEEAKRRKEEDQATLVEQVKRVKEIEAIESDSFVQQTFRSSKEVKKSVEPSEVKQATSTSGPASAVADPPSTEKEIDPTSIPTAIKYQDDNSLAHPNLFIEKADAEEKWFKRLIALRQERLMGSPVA
UniProt Q9BWF3, sequence (Q9BWF3 whole entry, looked up): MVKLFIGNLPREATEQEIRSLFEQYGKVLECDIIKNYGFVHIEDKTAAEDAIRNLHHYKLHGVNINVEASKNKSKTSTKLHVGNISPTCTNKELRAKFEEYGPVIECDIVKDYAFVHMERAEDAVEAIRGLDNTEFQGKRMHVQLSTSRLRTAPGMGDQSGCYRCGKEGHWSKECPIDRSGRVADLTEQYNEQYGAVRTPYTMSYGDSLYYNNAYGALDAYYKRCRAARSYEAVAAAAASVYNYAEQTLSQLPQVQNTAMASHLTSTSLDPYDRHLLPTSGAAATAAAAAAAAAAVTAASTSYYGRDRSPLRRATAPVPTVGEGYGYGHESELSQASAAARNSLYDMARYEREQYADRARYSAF
UniProt P51148, sequence (P51148 whole entry, looked up): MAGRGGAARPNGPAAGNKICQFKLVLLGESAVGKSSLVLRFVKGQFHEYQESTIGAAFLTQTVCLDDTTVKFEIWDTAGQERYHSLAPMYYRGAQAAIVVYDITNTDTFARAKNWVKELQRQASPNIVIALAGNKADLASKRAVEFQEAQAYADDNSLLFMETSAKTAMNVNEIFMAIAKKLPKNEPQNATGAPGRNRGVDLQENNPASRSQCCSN
UniProt Q9H6H4, sequence (Q9H6H4 whole entry, looked up): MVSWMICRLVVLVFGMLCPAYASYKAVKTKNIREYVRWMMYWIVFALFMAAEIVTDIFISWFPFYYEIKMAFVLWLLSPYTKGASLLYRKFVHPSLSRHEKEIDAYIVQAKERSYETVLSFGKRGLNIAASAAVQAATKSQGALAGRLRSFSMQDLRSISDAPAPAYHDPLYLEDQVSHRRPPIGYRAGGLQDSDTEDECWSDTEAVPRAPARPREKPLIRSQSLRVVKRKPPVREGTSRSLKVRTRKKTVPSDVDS
UniProt Q9BUV8, sequence (Q9BUV8 whole entry, looked up): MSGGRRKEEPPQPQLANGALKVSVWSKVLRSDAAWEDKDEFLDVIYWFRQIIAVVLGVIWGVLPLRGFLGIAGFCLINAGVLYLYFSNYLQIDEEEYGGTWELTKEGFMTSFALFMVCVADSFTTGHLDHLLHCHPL

| Target | log2 fold change [1] | log2 fold change [2] | log2 fold change [3] | log2 fold change [4] | log2 fold change [5] | log2 fold change [6] | log2 fold change [7] | log2 fold change [8] | log2 fold change [9] | log2 fold change [10] | log2 fold change [11] | log2 fold change [12] | log2 fold change [13] | log2 fold change [14] | log2 fold change [15] | log2 fold change [16] | log2 fold change [17] | log2 fold change [18] | log2 fold change [19] | log2 fold change [20] |
| --- | --- | --- | --- | --- | --- | --- | --- | --- | --- | --- | --- | --- | --- | --- | --- | --- | --- | --- | --- | --- |
| SDHAF2 (UniProt Q9NX18) | 0.063 | -0.03 | 0.068 | -0.085 | 0.02 | -0.163 | 0.09 | 0.102 | -0.013 | 0.091 | -0.042 | -0.183 | 0.07 | -0.111 | 0.082 | 0.057 | 0.002 | -0.125 | -0.051 | 0.006 |
| RAB5C isoform 2 (UniProt P51148) | -0.002 | -0.053 | -0.015 | -0.055 | -0.095 | 0.015 | 0.013 | 0.038 | -0.027 | -0.017 | -0.015 | 0.099 | 0.015 | -0.092 | 0.011 | -0.021 | -0.029 | 0.014 | 0.013 | 0.054 |
| RSRC1 (UniProt Q96IZ7) | 0.136 | -0.003 | 0.033 | -0.004 | -0.084 | -0.024 | 0.024 | 0.001 | 0.041 | 0.101 | 0.007 | -0.059 | 0.027 | -0.386 (active) | 0.086 | 0.176 | -0.079 | -0.034 | 0.051 | 0.037 |
| RDH11 (UniProt Q8TC12) | 0.087 | -0.046 | 0.093 | 0.032 | -0.01 | -0.333 | 0.071 | 0 | 0.03 | 0.241 | 0.164 | -0.303 | 0.082 | 0.116 | 0.11 | 0.115 | -0.029 | 0.425 (active) | 0.098 | -0.365 |
| RAB5IF isoform 5 (UniProt Q9BUV8) | 0.429 (active) | -0.243 | -0.074 | -0.015 | -0.081 | -0.021 | 0.018 | 0.002 | 0.006 | 0.006 | -0.036 | -0.094 | 0.076 | -0.007 | 0.078 | 0.04 | -0.156 | -0.002 | 0.025 | 0.157 |
| RBM4 (UniProt Q9BWF3) | -0.071 | 0.065 | 0.035 | 0.051 | 0.038 | -0.036 | -0.04 | -0.038 | 0.024 | 0.005 | -0.024 | -0.04 | -0.081 | 0.06 | -0.058 | -0.037 | -0.023 | 0.021 | 0.021 | -0.094 |
| SEC23IP (UniProt Q9Y6Y8) | -0.006 | 0 | -0.002 | 0.016 | 0 | -0.065 | 0.009 | -0.096 | 0.035 | -0.006 | 0.142 | -0.238 | 0.055 | 0.039 | 0.021 | -0.212 | -0.002 | 0.074 | 0.043 | -0.166 |
| SLC1A5 (UniProt Q15758) | -0.048 | 0.071 | -0.052 | 0.031 | -0.126 | 0.058 | 0.023 | 0.095 | -0.01 | 0.024 | 0.026 | 0.13 | 0.072 | -0.186 | 0.044 | -0.105 | -0.064 | -0.091 | -0.007 | 0.167 |
| SLC19A1 (UniProt P41440) | 0.047 | -0.164 | -0.106 | 0.023 | -0.034 | 0.003 | 0 | 0.086 | -0.066 | -0.026 | -0.097 | 0.086 | 0.041 | -0.088 | 0.135 | -0.107 | -0.04 | 0.012 | -0.037 | 0.083 |
| RRP12 (UniProt Q5JTH9) | -0.03 | 0.288 | -0.046 | 0.032 | 0.204 | 0.222 | -0.104 | -0.222 | -0.128 | 0.032 | -0.056 | -0.074 | -0.242 | 0.811 (active) | -0.014 | 0.074 | -0.092 | 0.053 | 0.203 | -0.172 |
| RIOK2 (UniProt Q9BVS4) | -0.039 | 0.064 | -0.017 | 0.01 | -0.025 | 0.074 | -0.101 | -0.057 | 0.08 | 0.049 | 0.059 | -0.057 | -0.167 | 0.189 | -0.037 | 0.263 | -0.001 | 0.053 | 0.084 | -0.019 |
| REEP4 (UniProt Q9H6H4) | -0.039 | -0.072 | -0.034 | 0.033 | -0.07 | -0.32 (active) | -0.032 | -0.031 | 0.121 | -0.175 | -0.015 | -0.148 | -0.027 | 0.02 | -0.013 | 0.001 | -0.111 | 0.02 | 0.06 | -0.275 (active) |
| ROCK2 (UniProt O75116) | -0.009 | -0.006 | 0.023 | 0 | 0.072 | 0.135 | 0.045 | -0.038 | -0.029 | 0.071 | 0.033 | -0.041 | 0.026 | 0.392 (active) | 0.025 | -0.049 | -0.035 | 0.004 | 0.007 | -0.049 |
| RPA3 (UniProt P35244) | 0.054 | -0.038 | 0.056 | -0.064 | 0.073 | -0.05 | -0.01 | -0.048 | 0.04 | 0.046 | -0.044 | 0.042 | -0.162 | -0.098 | 0.043 | 0.11 | 0.053 | 0.003 | -0.054 | 0.109 |
| SH2D1B (UniProt O14796) | 0.129 | 0.086 | -0.037 | 0.117 | -0.075 | 0.072 | -0.078 | 0.236 | 0.053 | -0.004 | -0.031 | -0.765 (active) | 0.075 | -0.201 | 0.102 | -0.692 | -0.479 | -0.08 | -0.072 | 0.06 |
| SCPEP1 (UniProt Q9HB40) | 0.078 | -0.082 | 0.009 | 0.002 | 0.007 | -0.058 | -0.014 | 0.057 | -0.021 | 0.096 | -0.03 | -0.254 (active) | -0.041 | -0.028 | 0.083 | 0.127 | -0.03 | 0.032 | -0.032 | -0.163 |
